Compound activity deposited in PubChem BioAssay by several laboratories.
Compounds with a hit are over-represented: about 4% of the library has one in this group of screens.
Beta apoptosis: inhibitors of cytokine-induced beta cell apoptosis, primary screen, luminescence; INS-1E cytokine-induced death, ATP luminescence, 48 h; percent of positive-control rescue, neutral wells zero; protection from apoptosis, % (test concentration not listed); 300,000 compounds, 0.8% hits;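 active = Every replicate reaches about 75%, or at least half do and their mean reaches it too, limit read from the data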;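 note: 0% = cytokine-treated negative control wells and 100% = positive control rescue; higher means more ATP so stronger rescue from cytokine killing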
PAX8 reporter: inhibitors of PAX8-driven TPO luciferase reporter, primary screen, RMG-I cells, single concentration; inhibition, % at 12.6 µM; AID 652154, 2013; SteadyGlo, 24 h; 360,000 compounds, 1.2% hits;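 active = mean replicate inhibition at least 60% with every replicate also reaching 60%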;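 note: luciferase light reporting Pax8 driven TPO promoter activity; plate controls were median of neutral control wells for no effect and mitoxantrone controls for full effect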
Mdm2-MdmX inh: inhibitors of human Mdm2-MdmX association, primary screen, cell-based, luminescence, split luciferase, SaOS-2, uHTS; 330,000 compounds, 3% hits; SaOS-2 split-luciferase Mdm2/MdmX complementation; Protein Mdm4 (Homo sapiens) + E3 ubiquitin-protein ligase Mdm2 (Homo sapiens), …; inhibition, % at 8 µM;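 active = inhibition of at least 50% at 8 µM in the primary screen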
Gli-Sufu block: Gli-Sufu pathway antagonists, primary screen, luciferase luminescence, Sufu-KO-LIGHT cells, uHTS | Sufu-KO-LIGHT fibroblasts, Gli luciferase reporter luminescence | inhibition, % at 5 µM | 340,000 compounds, 0.74% hits;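 active = inhibition above about 55%, limit read from the data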;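 note: 0% = DMSO-treated cells and 100% = wells with medium but no cells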
Shn3 inh set2: reduction of Shn3 3'UTR firefly luciferase signal, primary screen, Schnurri-3 inhibitor project, cell-based, Clone20 osteoblasts, set 2; AID 588674, 2011; Clone20 osteoblast Shn3 3'UTR firefly luciferase, 24 h; inhibition, % at 12.5 µM; 360,000 compounds, 0.52% hits;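 active = mean inhibition of at least 75% with every replicate also reaching 75%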;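 note: 0% = median of neutral control wells and 100% = pilot-screen positive control compound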
CSC inhib: cancer stem cell viability inhibitors, primary screen, luminescence | cancer stem cell-like cells viability | inhibition, % at 7.5 µM | 300,000 compounds, 1.1% hits; in the data active = inhibition above about 75%; tested in HMLE shEcad cells
Gli antag conf: Gli-SUFU pathway antagonists, confirmation, single concentration, luciferase luminescence, Sufu-KO-LIGHT cells; Gli luciferase reporter; AID 602428, 2012; inhibition, % at 5 µM; shares compounds with Gli-Sufu block; 2,500 compounds, 40% hits;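 active = mean inhibition at 5 µM reaching about 45%, limit read from the data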;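 note: plate controls were DMSO-treated cells for no effect and wells lacking cells for full effect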
SufuKO cytotox: cytotoxicity in Sufu-KO-LIGHT cells, confirmation, cytotoxicity control for Gli-SUFU antagonist project, cell-based, ATP luminescence, single concentration; cytotoxicity, % at 5 µM; 2,500 compounds, 32% hits; shares compounds with Gli-Sufu block; AID 651994, 2013;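 active = mean cytotoxicity at 5 µM above about 25%, limit read from the data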;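 note: cells exposed to compound overnight for roughly 16 to 18 hours; plate controls were DMSO wells with cells for no effect and medium without cells for full effect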
Wnt3a counter: Wnt3a reporter signal inhibition, confirmation, counter-screen for Gli-SUFU antagonist project, Wnt-LIGHT cells, luminescence, single concentration. shares compounds with Gli-Sufu block. Wnt3a-driven luciferase reporter. inhibition, % at 6.25 µM. 2,500 compounds, 20% hits. AID 651995, 2013;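 active = mean inhibition above about 25%, limit read from the data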
* = called active by the depositor; / = no result shown.

SMILES | Beta apoptosis | PAX8 reporter | Mdm2-MdmX inh | Gli-Sufu block | Shn3 inh set2 | CSC inhib | Gli antag conf | SufuKO cytotox | Wnt3a counter
Cc1c(N=Cc2c(O)n(Cc3ccc(F)cc3)c(=O)[nH]c2=O)c(=O)n(-c2ccccc2)n1C | -4 | / | 6 | 63* | 20 | / | 23 | 4 | -26
COc1ccc(OC(=O)N(C)C[C@H]2OCc3ccccc3-c3c(n(C)c4ccccc34)C(=O)N([C@@H](C)CO)C[C@@H]2C)cc1 | / | 33 | / | / | / | / | / | / | /
C1=C(c2c[nH]c3ccccc23)CCN(Cc2ccccc2)C1 | 0 | 64* | 25 | 55* | 34 | -1 | 20 | 20 | -50
CCCCCn1c(=O)c(C(=O)Nc2ccccc2Cl)c(O)c2ccccc21 | 64 | 3 | 6 | -11 | -28 | 18 | / | / | /
C/C(=N\Nc1cccc2ccccc12)c1c(O)n(Cc2ccccc2)c(=O)[nH]c1=O | 3 | 8 | 11 | 57* | 25 | 11 | 18 | 12 | -7
COC(=O)C1=C(c2ccc(F)cc2OCc2ccccc2)C[C@@H]2CC[C@H]1N2C(=O)NCCOc1ccccc1 | 2 | 18 | 37 | 19 | 8 | 19 | / | / | /
